These results are taken from PubChem BioAssay (EPA / NIEHS).

In test [1] the target is Paired box protein Pax-6 (Homo sapiens) (UniProt P26367). In words: ATG_Pax6_CIS: Attagene CIS-FACTORIAL HepG2 Assay for human Paired Box 6 (PAX6) (AID 2282956). The settings on record: HepG2 CIS-FACTORIAL PAX6 reporter transcription, RNA readout; actives raise or lower the signal. In short, it runs like this:
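Transient MRTU transfection of HepG2 → compound exposure 24 h → TriZol RNA, oligo(dT) RT → PCR, 6-FAM primer extension, HpaI cut → capillary electrophoresis; activity fitted both directions against DMSO.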

Test [2] in a line: ATG_PXRE_CIS: Attagene CIS-FACTORIAL HepG2 Assay for human Pregnane X Receptor Element (PXRE) (AID 2282957). Conditions: HepG2 Attagene CIS-FACTORIAL PXRE reporter, mRNA; actives raise or lower the signal. Put shortly:
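Transiently transfected HepG2 cells were dosed and incubated for 24 h. RNA was then isolated, DNase-treated, reverse-transcribed and reporter sequences amplified. Labeled, HpaI-digested fragments were quantified by capillary electrophoresis against DMSO.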

The nature of test [3]: ATG_PPRE_CIS: Attagene CIS-FACTORIAL HepG2 Assay for human Peroxisome Proliferator-activated Response Element (PPRE) (AID 2282958). Conditions: HepG2 PPRE cis-element reporter, Attagene transcription factor profiling; actives raise or lower the signal. In short, it runs like this:
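HepG2 cells are transiently transfected with multiplexed cis-promoter reporter units to report endogenous PPAR activity. After 24 h dosing, reporter mRNA is read by RT-PCR and capillary electrophoresis. Fitting is bidirectional against DMSO.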

Test [4] is described as follows: ATG_RORE_CIS: Attagene CIS-FACTORIAL HepG2 Assay for human RAR-related Orphan Receptor Element (RORE) (AID 2282959). Conditions: HepG2 Attagene cis-factorial RORE reporter, mRNA; actives raise or lower the signal. Put shortly:
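HepG2 cells carrying transiently transfected cis-regulated reporter units; RORE-driven reporter mRNA quantified 24 h post-dosing by RT-PCR, 6-FAM primer extension, HpaI digestion and capillary electrophoresis. Bidirectional fit versus DMSO.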

Test [5] can be described thus: ATG_Sox_CIS: Attagene CIS-FACTORIAL HepG2 Assay for human SRY-box transcription factor (SOX) (AID 2282960). Conditions: HepG2 Attagene cis-factorial SOX reporter, mRNA; actives raise or lower the signal. In short, it runs like this: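 HepG2 cells transiently transfected with multiple cis-regulated reporter units, then dosed for 24 h. Reporter mRNA quantified by RT-PCR, fluorescent labelling, HpaI digestion and capillary electrophoresis; bidirectional fit versus DMSO.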

In test [6] the target is Transcription factor Sp1 (Homo sapiens) (UniProt P08047). Put plainly: ATG_Sp1_CIS: Attagene CIS-FACTORIAL HepG2 Assay for human Specificity Protein 1 (Sp1) (AID 2282961). The settings on record: HepG2 Sp1 cis-reporter transcription, actives raise or lower the signal. Put shortly:
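HepG2 cells transiently transfected with multiplexed cis-regulated reporter constructs, chemical exposure 24 h. Reporter mRNA quantified by RT-PCR with capillary electrophoresis; bidirectional fit relative to DMSO.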

Test [7] can be described thus: ATG_SREBP_CIS: Attagene CIS-FACTORIAL HepG2 Assay for human Sterol Regulatory Element Binding (SREBP) (AID 2282962). Conditions: HepG2 Attagene cis-factorial SREBP reporter, mRNA; actives raise or lower the signal. Put shortly: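 Transfected HepG2 (cis-regulated reporter library, endogenous TFs) → compound 24 h → total RNA → oligo(dT) RT → reporter-specific PCR → FAM primer extension, HpaI cut → CE fluorescence. Fit bidirectional vs DMSO.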

Test [8] deals with Signal transducer and activator of transcription 3 (Homo sapiens) (UniProt P40763). Put plainly: ATG_STAT3_CIS: Attagene CIS-FACTORIAL HepG2 Assay for human Signal Transducer and Activator of Transcription 3 (STAT3) (AID 2282963). The settings on record: HepG2, Attagene cis-factorial STAT3 reporter transcription; actives raise or lower the signal. Put shortly: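 Transcript-level reporter assay. HepG2 transient MRTU transfection, 24 h exposure, fluorescence detection after RT-PCR and CE; DMSO baseline.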
Chain of Signal transducer and activator of transcription 3 (Homo sapiens) (P40763 whole entry, looked up): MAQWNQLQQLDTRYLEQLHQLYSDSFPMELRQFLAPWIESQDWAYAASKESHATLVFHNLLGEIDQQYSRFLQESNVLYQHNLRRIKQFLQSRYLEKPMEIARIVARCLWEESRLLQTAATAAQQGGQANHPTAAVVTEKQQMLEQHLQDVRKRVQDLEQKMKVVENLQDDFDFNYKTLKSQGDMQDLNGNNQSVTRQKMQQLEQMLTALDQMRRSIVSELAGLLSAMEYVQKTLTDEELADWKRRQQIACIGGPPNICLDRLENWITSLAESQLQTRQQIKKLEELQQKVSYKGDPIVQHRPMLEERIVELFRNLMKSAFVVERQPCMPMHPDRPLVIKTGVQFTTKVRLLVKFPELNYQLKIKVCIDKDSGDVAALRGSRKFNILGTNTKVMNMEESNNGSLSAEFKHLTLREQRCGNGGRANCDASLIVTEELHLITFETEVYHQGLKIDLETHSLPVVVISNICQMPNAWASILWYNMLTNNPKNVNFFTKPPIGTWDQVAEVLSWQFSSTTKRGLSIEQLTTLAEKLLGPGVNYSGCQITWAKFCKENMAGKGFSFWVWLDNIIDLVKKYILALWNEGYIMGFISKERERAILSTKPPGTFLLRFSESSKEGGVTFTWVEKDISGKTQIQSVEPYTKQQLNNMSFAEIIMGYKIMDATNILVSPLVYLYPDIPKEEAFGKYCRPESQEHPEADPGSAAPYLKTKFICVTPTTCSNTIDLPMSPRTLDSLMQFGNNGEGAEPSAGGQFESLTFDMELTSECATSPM

Test [9] in a line: ATG_TA_CIS: Attagene CIS-FACTORIAL HepG2 Assay for human TA Basal Promoter (AID 2282964). The settings on record: HepG2 Attagene CIS-factorial TA basal promoter reporter; actives raise or lower the signal. Put shortly:
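Transient MRTU transfection of HepG2 preceded 24 h compound exposure. Reporter mRNA levels were then read by RT-PCR with capillary electrophoresis, and this background-control endpoint was fitted bidirectionally to DMSO.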

A short description of test [10]: ATG_TCF_b_cat_CIS: Attagene CIS-FACTORIAL HepG2 Assay for human T-Cell-Factor with beta-catenin (TCF/b-cat) (AID 2282965). Conditions: HepG2 TCF/beta-catenin cis-reporter transcription, actives raise or lower the signal. Put shortly:
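Using capillary electrophoresis as the read-out, labelled reporter cDNA fragments from transiently transfected HepG2 were sized and quantified. Exposure lasted 24 hours; activity in either direction was referenced to DMSO.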

Test [11] is described as follows: ATG_TAL_CIS: Attagene CIS-FACTORIAL HepG2 Assay for human TAL Basal Promoter (AID 2282966).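 Further: background control endpoint measuring basal TAL promoter reporter mRNA not a specific factor.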 The settings on record: HepG2 Attagene cis-factorial TAL promoter reporter; actives raise or lower the signal. Put shortly: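 Readout: reporter mRNA, fluorescence by CE. System: HepG2, transient multi-reporter transfection, endogenous TF activity. Exposure: 24 h. Analysis: bidirectional, DMSO-normalized; background control.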

A short description of test [12]: ATG_TGFb_CIS: Attagene CIS-FACTORIAL HepG2 Assay for human Transforming Growth Factor (TGF) (AID 2282967). Conditions: HepG2 Attagene CIS TGFb reporter, mRNA transcription; actives raise or lower the signal. In short, it runs like this: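 After a 24-hour incubation with compound, transfected HepG2 cells were lysed for RNA; reporter cDNA was amplified, fluorescently end-labeled and separated by CE. DMSO served as baseline for bidirectional fits.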

Test [13] is described as follows: ATG_VDRE_CIS: Attagene CIS-FACTORIAL HepG2 Assay for human Vitamin D Receptor Element (VDRE) (AID 2282968). The settings on record: HepG2 VDRE cis-reporter transcription, actives raise or lower the signal. Put shortly:
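RT-PCR/CE readout of reporter mRNA; HepG2, transient transfection, 24 h dosing; DMSO baseline; bidirectional analysis.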

Test [14] deals with Estrogen receptor (Homo sapiens) (UniProt P03372). Put plainly: ATG_ERa_TRANS: Attagene TRANS-FACTORIAL HepG2 Assay for human Estrogen Receptor alpha (ERa) (AID 2282970; active means hit-call score of the fitted dose curve at least 0.9, where 1 is the maximum). The settings on record: HepG2 Attagene TRANS ERa GAL4 reporter, mRNA. In short, it runs like this:
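Transactivation via ERa-Gal4 chimera in HepG2; 24 hour incubation; reporter mRNA detected by fluorescence RT-PCR and capillary electrophoresis.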

Test [15] has as its target X-box-binding protein 1 (Homo sapiens) (UniProt P17861). In words: ATG_Xbp1_CIS: Attagene CIS-FACTORIAL HepG2 Assay for human X-box Binding Protein 1 (XBP1) (AID 2282972). Conditions: HepG2 XBP1 cis-element reporter, Attagene multiplex; actives raise or lower the signal. In short, it runs like this:
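HepG2, transient MRTU transfection (cis-promoter driven), 24 h compound exposure. Total RNA → oligo(dT) RT → PCR → 6-FAM labeling → HpaI cut → CE. Bidirectional fit vs DMSO.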

A short description of test [16]: ATG_M_19_TRANS: Attagene TRANS-FACTORIAL HepG2 Assay for M19 Transcription Factor (Internal Marker) (AID 2282974; active means hit-call score of the fitted dose curve at least 0.9, where 1 is the maximum). The settings on record: HepG2 Attagene TRANS-FACTORIAL M19 internal marker reporter. Put shortly: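 HepG2 transiently transfected with GAL4-UAS multiplex reporter constructs, exposed 24 h; reporter RNA quantified by RT-PCR, 6-FAM labeling, HpaI digestion and capillary electrophoresis; internal background marker fitted upward versus DMSO.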

The target in test [17] is Nuclear receptor subfamily 1 group I member 3 (Homo sapiens) (UniProt Q14994). In words: ATG_CAR_TRANS: Attagene TRANS-FACTORIAL HepG2 Assay for human Constitutive Androstane Receptor (CAR) (AID 2282969; active means hit-call score of the fitted dose curve at least 0.9, where 1 is the maximum;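 further: activators raise reporter mRNA above DMSO so AC50 marks induction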). Conditions: HepG2 Attagene TRANS-FACTORIAL CAR reporter. In short, it runs like this:
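HepG2 cells transiently transfected with multiplexed GAL4-UAS reporter units expressing chimeric NR-Gal4 proteins; compound exposure 24 h. Reporter mRNA measured by RT-PCR, 6-FAM labelling, HpaI digestion and capillary electrophoresis; gain-of-signal fitted against DMSO baseline.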

Test [18] concerns the target Androgen receptor (Homo sapiens) (UniProt P10275). Put plainly: ATG_AR_TRANS: Attagene TRANS-FACTORIAL HepG2 Assay for human Androgen Receptor (AR) (AID 2282973; active means hit-call score of the fitted dose curve at least 0.9, where 1 is the maximum). The settings on record: HepG2 Attagene TRANS-FACTORIAL AR reporter transcription. In short, it runs like this:
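Transfected HepG2, 24 h treatment, chimeric NR-Gal4 driving GAL4-UAS reporters. mRNA induction by RT-PCR/capillary electrophoresis fluorescence; DMSO as negative control and baseline.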

Test [19] concerns the target Steroid hormone receptor ERR1 (Homo sapiens) (UniProt P11474). Put plainly: ATG_ERRa_TRANS: Attagene TRANS-FACTORIAL HepG2 Assay for human Estrogen-Related Receptor alpha (ERRa) (AID 2282971; active means hit-call score of the fitted dose curve at least 0.9, where 1 is the maximum). Conditions: HepG2 Attagene TRANS reporter, ERRa transactivation. Put shortly:
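HepG2 cells were transiently transfected with multiple GAL4-UAS reporter units, then dosed with compound for 24 h. Total RNA was reverse-transcribed, reporter cDNA PCR-amplified and fluorescently labelled, and fragments resolved by capillary electrophoresis; induction was compared with DMSO.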

Values joined by “and” are separate entries in the source; they are usually repeats but may differ in a detail not shown here. Equal values may be shown once. Records with an inconclusive call do not appear. More than one record can exist for a structure, and the calls need not agree. Active and inactive are the calls of the source. How the source made its calls, unless noted: active means hit-call score of the fitted dose curve at least 0.9, where 1 is the maximum; inactive means score below 0.9.

Chain of Paired box protein Pax-6 (Homo sapiens) (P26367 whole entry, looked up): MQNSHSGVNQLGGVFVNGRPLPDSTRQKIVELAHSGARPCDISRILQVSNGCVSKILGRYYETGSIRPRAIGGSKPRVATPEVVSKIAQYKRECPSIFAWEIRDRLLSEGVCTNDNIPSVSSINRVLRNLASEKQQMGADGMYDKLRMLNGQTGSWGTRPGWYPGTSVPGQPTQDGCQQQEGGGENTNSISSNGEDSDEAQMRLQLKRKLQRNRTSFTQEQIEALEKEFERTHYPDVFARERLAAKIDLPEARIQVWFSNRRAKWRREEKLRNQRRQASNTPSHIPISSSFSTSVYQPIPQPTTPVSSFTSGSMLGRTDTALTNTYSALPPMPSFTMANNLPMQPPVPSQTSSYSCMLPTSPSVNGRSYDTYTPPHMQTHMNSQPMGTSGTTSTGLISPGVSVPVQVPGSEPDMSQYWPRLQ
Chain of X-box-binding protein 1 (Homo sapiens) (P17861 whole entry, looked up): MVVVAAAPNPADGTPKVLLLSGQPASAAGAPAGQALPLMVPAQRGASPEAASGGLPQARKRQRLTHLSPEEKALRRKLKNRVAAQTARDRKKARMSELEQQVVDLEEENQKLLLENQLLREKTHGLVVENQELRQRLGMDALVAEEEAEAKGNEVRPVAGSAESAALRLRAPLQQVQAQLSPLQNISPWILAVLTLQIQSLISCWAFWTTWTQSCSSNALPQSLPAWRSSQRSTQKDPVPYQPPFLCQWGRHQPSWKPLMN
Chain of Transcription factor Sp1 (Homo sapiens) (P08047 whole entry, looked up): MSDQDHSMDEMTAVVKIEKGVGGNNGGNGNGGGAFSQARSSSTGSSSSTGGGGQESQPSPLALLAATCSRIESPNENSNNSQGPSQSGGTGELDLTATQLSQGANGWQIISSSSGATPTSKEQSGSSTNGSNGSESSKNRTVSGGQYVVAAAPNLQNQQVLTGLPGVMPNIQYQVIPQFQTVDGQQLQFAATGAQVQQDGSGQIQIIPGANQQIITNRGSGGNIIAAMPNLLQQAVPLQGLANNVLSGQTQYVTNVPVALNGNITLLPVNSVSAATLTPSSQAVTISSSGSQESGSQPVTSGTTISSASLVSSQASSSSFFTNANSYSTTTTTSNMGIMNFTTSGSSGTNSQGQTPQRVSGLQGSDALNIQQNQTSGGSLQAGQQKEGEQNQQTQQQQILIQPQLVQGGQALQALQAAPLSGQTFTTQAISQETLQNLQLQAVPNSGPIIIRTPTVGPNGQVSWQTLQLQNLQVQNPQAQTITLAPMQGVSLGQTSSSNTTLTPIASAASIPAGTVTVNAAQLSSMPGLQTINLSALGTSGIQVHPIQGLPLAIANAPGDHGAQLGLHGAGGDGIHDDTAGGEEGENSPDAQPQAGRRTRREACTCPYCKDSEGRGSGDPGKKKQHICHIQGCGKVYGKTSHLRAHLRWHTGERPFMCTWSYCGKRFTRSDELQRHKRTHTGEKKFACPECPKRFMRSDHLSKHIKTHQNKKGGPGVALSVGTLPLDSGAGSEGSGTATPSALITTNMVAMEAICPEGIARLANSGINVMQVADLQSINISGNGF
Chain of Estrogen receptor (Homo sapiens) (P03372 whole entry, looked up, the tested form may be a part): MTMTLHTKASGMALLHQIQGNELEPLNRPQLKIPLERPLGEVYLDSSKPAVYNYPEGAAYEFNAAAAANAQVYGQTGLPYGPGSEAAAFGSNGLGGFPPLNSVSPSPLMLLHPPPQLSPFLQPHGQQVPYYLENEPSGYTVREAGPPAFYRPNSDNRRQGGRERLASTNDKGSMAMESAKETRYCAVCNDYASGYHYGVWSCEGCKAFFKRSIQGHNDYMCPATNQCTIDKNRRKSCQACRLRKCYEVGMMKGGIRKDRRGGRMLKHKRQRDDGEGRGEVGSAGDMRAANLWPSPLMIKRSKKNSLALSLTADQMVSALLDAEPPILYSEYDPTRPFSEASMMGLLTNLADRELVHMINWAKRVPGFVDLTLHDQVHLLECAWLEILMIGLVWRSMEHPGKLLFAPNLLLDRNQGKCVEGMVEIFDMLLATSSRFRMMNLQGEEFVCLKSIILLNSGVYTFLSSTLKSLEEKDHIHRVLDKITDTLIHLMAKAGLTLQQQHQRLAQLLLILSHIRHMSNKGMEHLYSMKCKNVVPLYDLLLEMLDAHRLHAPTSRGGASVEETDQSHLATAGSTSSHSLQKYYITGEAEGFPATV
Chain of Nuclear receptor subfamily 1 group I member 3 (Homo sapiens) (Q14994 whole entry, looked up, the tested form may be a part): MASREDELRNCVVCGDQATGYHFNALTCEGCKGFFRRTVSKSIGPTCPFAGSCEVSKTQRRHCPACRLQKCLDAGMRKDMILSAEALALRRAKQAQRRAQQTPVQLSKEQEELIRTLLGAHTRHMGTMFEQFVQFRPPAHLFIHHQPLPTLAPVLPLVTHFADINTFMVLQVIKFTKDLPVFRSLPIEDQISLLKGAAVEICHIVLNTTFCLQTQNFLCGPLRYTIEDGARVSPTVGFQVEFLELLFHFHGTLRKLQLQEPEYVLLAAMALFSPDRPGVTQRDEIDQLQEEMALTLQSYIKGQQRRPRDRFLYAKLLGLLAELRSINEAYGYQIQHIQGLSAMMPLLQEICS
Chain of Steroid hormone receptor ERR1 (Homo sapiens) (P11474 whole entry, looked up, the tested form may be a part): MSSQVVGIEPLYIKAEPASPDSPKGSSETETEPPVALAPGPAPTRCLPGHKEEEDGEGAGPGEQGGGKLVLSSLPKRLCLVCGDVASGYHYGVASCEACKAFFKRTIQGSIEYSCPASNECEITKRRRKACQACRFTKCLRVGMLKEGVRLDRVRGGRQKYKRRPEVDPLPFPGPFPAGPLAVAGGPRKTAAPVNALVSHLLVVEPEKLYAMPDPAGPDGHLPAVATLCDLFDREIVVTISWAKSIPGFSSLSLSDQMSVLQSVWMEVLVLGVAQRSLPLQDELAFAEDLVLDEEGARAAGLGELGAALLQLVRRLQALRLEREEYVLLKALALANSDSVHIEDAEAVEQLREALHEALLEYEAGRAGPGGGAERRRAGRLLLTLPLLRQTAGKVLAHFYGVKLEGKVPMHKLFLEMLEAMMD
Chain of Androgen receptor (Homo sapiens) (P10275 whole entry, looked up, the tested form may be a part): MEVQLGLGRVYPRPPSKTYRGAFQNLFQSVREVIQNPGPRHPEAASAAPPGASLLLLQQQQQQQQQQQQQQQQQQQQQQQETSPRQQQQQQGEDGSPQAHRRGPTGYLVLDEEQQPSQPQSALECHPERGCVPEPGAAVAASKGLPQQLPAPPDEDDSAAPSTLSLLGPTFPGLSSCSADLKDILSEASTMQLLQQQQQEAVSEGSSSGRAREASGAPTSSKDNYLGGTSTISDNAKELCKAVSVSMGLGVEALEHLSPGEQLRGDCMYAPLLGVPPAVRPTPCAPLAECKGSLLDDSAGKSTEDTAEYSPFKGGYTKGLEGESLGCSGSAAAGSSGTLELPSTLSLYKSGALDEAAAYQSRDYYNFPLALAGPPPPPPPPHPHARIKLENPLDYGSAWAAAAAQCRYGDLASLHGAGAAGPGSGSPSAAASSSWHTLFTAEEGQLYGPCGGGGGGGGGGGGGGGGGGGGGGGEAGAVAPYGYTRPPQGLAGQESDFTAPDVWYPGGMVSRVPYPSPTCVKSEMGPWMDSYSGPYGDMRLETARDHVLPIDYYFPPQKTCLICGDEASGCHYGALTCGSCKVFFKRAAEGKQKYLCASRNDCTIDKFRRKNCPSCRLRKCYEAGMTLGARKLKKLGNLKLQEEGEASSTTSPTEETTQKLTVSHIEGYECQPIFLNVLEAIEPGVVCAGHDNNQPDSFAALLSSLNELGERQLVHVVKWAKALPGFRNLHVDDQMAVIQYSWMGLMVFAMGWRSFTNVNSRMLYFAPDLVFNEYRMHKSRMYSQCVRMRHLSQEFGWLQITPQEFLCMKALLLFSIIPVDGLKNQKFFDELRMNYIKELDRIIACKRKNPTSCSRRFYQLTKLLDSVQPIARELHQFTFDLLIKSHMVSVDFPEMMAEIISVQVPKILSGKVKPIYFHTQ

As for `N#Cc1ccc(N(CC(N)=O)CC(F)(F)F)cc1C(F)(F)F`, the call in test [1], in test [2], in [3], in [4], in [5] and in test [6] was inactive. Also, the molecule was called inactive in test [7], in test [8], in test [9], in [10], in [11] and in [12]. The molecule was classed as inactive in test [13], in test [14], in test [15] and in [16].
Turning to `O=C(NC(=O)c1c(F)cccc1F)Nc1cc(Cl)c(OC(F)(F)C(F)F)c(Cl)c1`, the outcome in test [1], in [2], in test [3], in test [4], in test [5] and in test [6] was inactive. Moreover, the call in test [7], in [8], in [9], in test [10], in test [11] and in test [12] was inactive. Besides, the molecule was called inactive in [17], in [14], in [15] and in [18].
Take `Cc1ccc(O)c(C)c1`: the outcome in test [1], in test [2], in test [3], in test [4], in [5] and in test [6] was inactive. Moreover, the molecule was classed as inactive in test [7], in test [8], in test [9], in [11], in [12] and in test [14]. Also, the result in test [19], in [15] and in test [16] was inactive. Moreover, the AC50 (as a rule, the concentration at which the activity in the assay is half-maximal) in test [10] is 168 µM (active).
Regarding `O=NN(c1ccccc1)c1ccccc1`, the molecule was called inactive in test [1], in [3], in [4], in test [5], in test [6] and in test [7]. In addition, the result in [8], in test [9], in test [10], in test [11], in [12] and in test [15] was inactive. Moreover, the AC50 is 27.8 µM (active) in test [2] and 23.6 µM (active) in test [14].
In the case of `C[C@]12CCC(=O)C=C1CC[C@@H]1[C@@H]2CC[C@@]2(C)[C@H]1CC[C@]2(C)O`, the molecule was called inactive in test [1], in [3], in [4], in test [5], in test [6] and in test [7]. In addition, the result in [8], in test [9], in test [10], in [11], in test [12] and in test [13] was inactive. Further, the molecule was called inactive in [17], in [15] and in test [16]. Further, the AC50 is 57.5 µM (active) and 45.9 µM (active) and 62.4 µM (active) in test [7]; 55.7 µM (active) and 15.9 µM (active) in [10]; 18.2 µM (active) in test [13].
As to `C=CC(N)=O`, the outcome in [1], in test [4], in [5], in test [6], in [7] and in test [8] was inactive. Further, the call in test [9], in [10], in [11], in [12], in test [19] and in test [15] was inactive. In addition, the AC50 in [2] is 34 µM (active); in test [13] it was 100 µM (active).
